Source: PubChem BioAssay
NCF1 inh: blocks human p47phox regulatory protein of NADPH oxidases. P14598. p47phox/p22phox peptide binding, fluorescence polarization, 2 h. inhibition, % at 24.7 µM. hit rate 0.53% among 220,000. AID 1274;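 active = inhibition above about 30%, limit read from the data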;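 also: 0% = p47phox with labelled peptide and 100% = labelled peptide alone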
EBNA-1 inh: blocks EBNA-1 binding to DNA. inhibition, % at 14.8 µM. hit rate 0.34% among 300,000. AID 1950. EBNA-1 DNA binding, fluorescence polarization; in the data active = inhibition above about 28%
PG9 binder: small molecules binding HIV-1 gp120 antibody PG9 | TR-FRET gp120-PG9 antibody binding | inhibition, % at 6.7 µM | hit rate 0.43% among 360,000; in the data active = inhibition above about 8.5%
ZTA counter: ZTA (EBV) inhibition in EBNA-1 counter-screen | P03206 | ZTA-DNA binding, fluorescence polarization | inhibition, % at 11 µM | hit rate 0.15% among 320,000 | AID 2234; in the data active = inhibition above about 33%
Rev-erbA mod: modulates human Rev-erb alpha binding to DNA; activity, % at 10 µM; Rev-erbα–FITC-DNA binding, fluorescence polarization, 90 min; P20393; hit rate 0.79% among 370,000;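 active = activity above about 14%, limit read from the data; passing the limit was not always enough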;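 also: 0% = DMSO wells with 35 nM protein and 100% = DMSO wells with 750 nM protein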
Target sequence (P20393 whole entry, looked up): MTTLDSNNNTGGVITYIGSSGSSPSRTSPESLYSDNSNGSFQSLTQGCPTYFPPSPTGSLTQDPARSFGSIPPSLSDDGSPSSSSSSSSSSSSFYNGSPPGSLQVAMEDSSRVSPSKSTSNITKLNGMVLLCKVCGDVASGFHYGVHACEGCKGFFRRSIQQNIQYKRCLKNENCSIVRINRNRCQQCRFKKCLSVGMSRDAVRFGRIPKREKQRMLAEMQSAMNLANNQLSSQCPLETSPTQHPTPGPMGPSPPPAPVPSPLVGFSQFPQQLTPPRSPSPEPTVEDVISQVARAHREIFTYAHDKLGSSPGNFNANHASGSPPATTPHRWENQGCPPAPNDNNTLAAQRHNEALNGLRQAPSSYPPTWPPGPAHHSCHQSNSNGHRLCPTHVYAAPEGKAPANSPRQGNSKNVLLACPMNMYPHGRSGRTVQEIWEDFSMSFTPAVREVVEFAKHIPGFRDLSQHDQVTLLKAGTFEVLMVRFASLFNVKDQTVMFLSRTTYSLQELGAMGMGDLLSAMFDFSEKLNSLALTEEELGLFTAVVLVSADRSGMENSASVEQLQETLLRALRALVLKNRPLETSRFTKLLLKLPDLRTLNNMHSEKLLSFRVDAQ
aDG glyco up: increases alpha dystroglycan glycosylation; Pro5-aDG cells, alpha-DG glycosylation AlphaScreen (IIH6); 0% Pro5, 100% B10-LARGE cell signal; activation, % at 10 µM; hit rate 0.22% among 360,000;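 active = activation of at least 8% versus controls, or a plate z-score of at least 8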;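 also: Pro5 are CHO cells carrying HIG-tagged alpha-DG that lacks glycosylation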
PG9 bind confirm: confirmation of small molecules binding HIV-1 gp120 antibody PG9; TR-FRET PG9 antibody binding, biochemical; shares compounds with PG9 binder; AID 651571; inhibition, % at 6.7 µM; hit rate 90% among 1,500; in the data active = inhibition above about 9%
PGV04 counter: counter-screen for PG9 binders: binding control antibody PGV04. shares compounds with PG9 binder. TR-FRET PGV04 antibody-gp120 binding, biochemical. inhibition, % at 6.7 µM. hit rate 95% among 1,500; in the data active = inhibition above about 9.5%
The depositor's hits bear a star; x = not tested or not shown. Rows were chosen to be rich in hits. Some 1.9% of all compounds tested hit in one or more screens of this group.

SMILES | NCF1 inh | EBNA-1 inh | PG9 binder | ZTA counter | Rev-erbA mod | aDG glyco up | PG9 bind confirm | PGV04 counter
O=C(O)CSc1c2c(nc3cc(C(=O)Nc4cccc(C(F)(F)F)c4)ccc13)CCC2 | x | 8 | 16* | 17 | -3 | 0 | 33* | 54*
COC(=O)[C@H](Cc1ccccc1)N(Cc1cn(Cc2ccccc2)nn1)S(=O)(=O)c1ccccc1Br | x | x | x | x | 2 | x | x | x
CCOc1ccc(C2C(C(=O)c3ccc(C)o3)=C(O)C(=O)N2Cc2cccnc2)cc1 (stereo not given) | x | -6 | 23* | 5 | -2 | 0 | 35* | 41*
CN(C)CC(=O)N[C@@H]1C[C@@H]2O[C@@H](CO)CC[C@@H]2O[C@@H]1CCc1ccc(-c2ccc(F)cc2)cc1 | x | x | x | x | -6 | x | x | x
CCSc1nc(-c2ccccc2)c(C#N)c(=O)[nH]1 | -1 | -1 | 9.5* | 3 | -2 | 0 | 15* | 21*
Cc1ccc(OCc2nnc(SCC(=O)NCc3ccco3)n2C)cc1 | -9 | 3 | 1 | -22 | 2 | 0 | x | x
COc1ccc(OC)c(S(=O)(=O)N2CCCC(C(=O)Nc3c(C)n(C)n(-c4ccccc4)c3=O)C2)c1 (stereo not given) | x | x | x | x | -4 | x | x | x
Cc1cc(C)c2c(=O)[nH]c(SCC(=O)c3ccc(C(C)C)cc3)nc2n1 | -2 | 10 | 32* | 3 | -4 | 0 | 59* | 76*
CC1(C)[C@H]2CC[C@]1(C)C(=O)C2 | x | x | x | x | -1 | x | x | x
O=C(/C=C/c1cccc([N+](=O)[O-])c1)Nc1ccccn1 | -8 | -3 | 2 | -19 | -12 | 0 | x | x
O=C(c1cc(-c2ccccc2)on1)N1CCC(Oc2cccnc2)CC1 | x | x | x | x | -5 | x | x | x
O=c1c(S(=O)(=O)c2ccc(Cl)cc2)cn(Cc2ccccc2F)c2ccc(F)cc12 | -33 | -5 | 1 | 4 | 6 | 0 | x | x
COCCCn1c(-c2ccc(Cl)cc2)n[nH]c1=S | -11 | -5 | 1 | 5 | 6 | 0 | x | x
COc1cccc2cc(C(=O)Nc3cccnc3N3CCOCC3)c(=O)oc12 | 3 | 4 | 9.7* | 4 | -5 | 0 | 4 | 7
Cc1cc(N2CCN(C(c3ccccc3)c3ccccc3)CC2)n2ncnc2n1 | -3 | -7 | 1 | 0 | -6 | 0 | x | x
CCCCCCCCN1C(=O)[C@@H](CC(=O)N2CCCCC2)C[C@@]2(C(=O)OC)C1=C[C@H](C(C)C)O[C@@H]2C1CC1 | x | x | x | x | 2 | x | x | x
Cc1ccc(S(=O)(=O)c2cn(CC(=O)Nc3ccccc3)c3ccc(F)cc3c2=O)cc1 | 2 | -11 | 14* | 0 | -8 | 0 | 17* | 25*
CSc1nc(-c2ccccc2)c(C#N)c(=O)[nH]1 | -15 | 2 | 15* | -13 | 1 | 0 | 22* | 35*
C=Cc1ccc(C(=O)Nc2nnc(-c3cccnc3)s2)cc1 | x | x | x | x | -13 | x | x | x
Cc1cc(O)c2c(-c3ccccc3)cc(=O)oc2c1 | -14 | -2 | -2 | 11 | -1 | 0 | x | x
CSc1ncccc1C(=O)OCc1ccc(C#N)cc1 | -6 | 6 | 9.8* | 8 | 2 | 0 | 15* | 20*
CCC(Sc1nc(-c2ccccc2)c(C#N)c(=O)[nH]1)C(=O)Nc1cc(C)on1 (stereo not given) | -9 | 0 | 28* | 6 | -1 | 0 | 36* | 45*
N=c1oc2ccccc2cc1-c1nc(-c2ccc(Cl)cc2)cs1 | -9 | 5 | 10* | 6 | 1 | 1 | 8.8* | 13*
O=C(O)CCCC(=O)N1CCN(c2nc(-c3ccccc3Cl)c3cc(Br)ccc3n2)CC1 | x | 10 | 17* | 9 | -4 | 0 | 23* | 34*
OC[C@H]1O[C@H](O[C@]2(CCl)O[C@H](CCl)[C@@H](O)[C@@H]2O)[C@H](O)[C@@H](O)[C@H]1Cl | x | x | x | x | 9 | x | x | x
SMILES | NCF1 inh | EBNA-1 inh | PG9 binder | ZTA counter | Rev-erbA mod | aDG glyco up | PG9 bind confirm | PGV04 counter
Nc1nc(=O)n([C@@H]2CS[C@@H](CO)O2)cc1F | x | x | x | x | 0 | x | x | x
O=C(OCCN1C(=O)c2cccc3c(N4CCOCC4)ccc(c23)C1=O)c1cc(Cl)cc(Cl)c1 | -61 | x | x | x | x | x | x | x
COc1ccc2cc(CCNC(=O)C(C)(C)C)c(=O)[nH]c2c1 | -10 | 13 | 1 | 6 | -5 | 0 | x | x
Cc1cc(C(=O)OCCCN(C)C2CN(Cc3cn(Cc4ccccc4C(F)(F)F)nn3)S(=O)(=O)C2)no1 (stereo not given) | x | x | x | x | 6 | x | x | x
O=C(CCc1nc2ccccc2c(=O)[nH]1)OCc1ccc(-c2ccccc2)cc1 | -6 | 4 | 9.3* | -3 | 16 | 0 | 17* | 24*
Cc1cc(C)nc(N2CCC(C(=O)Nc3ccc(Oc4ccccc4)cc3)CC2)n1 | -2 | 7 | -1 | 7 | 1 | 0 | x | x
O=C(CSc1nnc(COc2ccccc2)n1Cc1ccco1)Nc1ccc(OCc2ccccc2)cc1 | x | x | x | x | 13 | x | x | x
Cc1ccc(O)c(C(=O)c2cnn(C(=O)COc3ccc(Cl)cc3)c2)c1 | 21 | 3 | 0 | 1 | 0 | 0 | x | x
O=C1C(=O)N(Cc2cccnc2)C(c2ccc(Br)cc2)/C1=C(\O)c1ccc2c(c1)OCCO2 (stereo not given) | x | -6 | 21* | -4 | -1 | -1 | 31* | 37*
C/C(C=NNC(=O)CSc1nc2ccccc2n1Cc1ccccc1Cl)=C\c1ccccc1 | x | x | x | x | 2 | x | x | x
CCOc1cccc2cc(C(=O)NC(C)c3ccccc3)c(=N)oc12 (stereo not given) | x | -3 | 9.0* | -3 | 1 | 0 | 9.2* | 15*
Cc1nc2sccn2c(=O)c1S(=O)(=O)Nc1cccc(Cl)c1C | x | 2 | 9.8* | 6 | 2 | 0 | 16* | 16*
Cc1ccc(-c2nc(C3CCCN(S(=O)(=O)c4ccc(Cl)s4)C3)no2)cc1 (stereo not given) | x | x | x | x | 1 | x | x | x
CCOC(=O)C1CCN(C(=O)c2ccc(N(C)S(C)(=O)=O)cc2)CC1 | -4 | 2 | 0 | -18 | -4 | 0 | x | x
Cc1ccc(C(=O)C2=C(O)C(=O)N(c3ncccn3)C2c2ccc(Cl)cc2)o1 (stereo not given) | -13 | 2 | 19* | 14 | -6 | 0 | 31* | 39*
COc1ccc(-n2c(SCC(=O)N/N=C(/C)c3cccc(O)c3)nc3ccccc3c2=O)cc1 | x | x | x | x | -3 | x | x | x
O[C@H](COc1cc(F)cc(F)c1)CN1CCC(C(O)(c2ccccc2)c2ccccc2)CC1 | x | x | x | x | -1 | x | x | x
COc1ccc(-c2cc3nc(NCc4ccc(C)cc4C)n(C)c(=O)c3s2)cc1OC | x | x | 13* | x | 12 | 0 | 13* | 20*
CC1(C)Cc2nc3oc4c(=S)nc[nH]c4c3cc2CO1 | -5 | -6 | 19* | -1 | 1 | 1 | 11* | 12*
Cc1ccccc1Nc1nc(N)nc(CSc2nc3ccccc3c(=O)n2C)n1 | -8 | 5 | 26* | 4 | 22 | 3 | 73* | 82*
O=C(Cn1nnc2c(cnn2-c2ccc(F)cc2)c1=O)Nc1ccccc1C(F)(F)F | -1 | 3 | 11* | 20 | 17 | 1 | 14* | 20*
